Laboratory results taken from PubChem BioAssay (NCI).
The panel holds about 83,000 compounds, 20% with a hit somewhere; the sample as a whole holds those more often.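 In brief: 96-well plates, 48 h treatment, single concentration, percent growth endpoint.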 The source made the active and inactive calls. How the source made its calls: active means growth percent below 10; inactive means the rest.

Legend:
Assay in all cases: NCI-60 one-dose screen, 48 h (100 = growth as untreated, 0 = no growth, -100 = all killed)
Conditions in all cases: 10 µM unless noted
HT29 colon = test system: HT29 colon
SNB-75 CNS = test system: SNB-75 CNS
SNB-19 CNS = test system: SNB-19 CNS
U251 CNS = test system: U251 CNS
PC-3 prostate = test system: PC-3 prostate
SK-MEL-5 melanoma = test system: SK-MEL-5 melanoma
UACC-62 melanoma = test system: UACC-62 melanoma
LOX IMVI melanoma = test system: LOX IMVI melanoma
SK-MEL-28 melanoma = test system: SK-MEL-28 melanoma
SK-MEL-2 melanoma = test system: SK-MEL-2 melanoma

Measured: growth

C#Cc1nc(C2=C(C)C(OC(C)=O)/C(=N/OC(C)=O)C2)cs1 (configuration not stated)
inactive: SNB-19 CNS 78.4% | SK-MEL-5 melanoma 89.7% | UACC-62 melanoma 11.3%
active: HT29 colon -14.1% | SNB-75 CNS -89% | U251 CNS -13.9% | PC-3 prostate -11.1%

O=C(CN1CCOCC1)NNc1ncnc2ccccc12
inactive: HT29 colon 92% | SNB-75 CNS 72.7% | SNB-19 CNS 102% | U251 CNS 85.3% | PC-3 prostate 78.3% | SK-MEL-5 melanoma 98.2% | UACC-62 melanoma 83.1% | SK-MEL-28 melanoma 71.1% | SK-MEL-2 melanoma 96.3%
active: LOX IMVI melanoma 9.78%

[Cl][Ru].c1ccc(-c2cccc(-c3ccccn3)n2)nc1.c1ccc(-c2ccnc3c2ccc2c(-c4ccccc4)ccnc23)cc1
active: SNB-75 CNS 1.93%
inactive: HT29 colon 21% | SNB-19 CNS 23.5% | U251 CNS 31.7% | PC-3 prostate 23.6% | SK-MEL-5 melanoma 73.1% | UACC-62 melanoma 14.2% | LOX IMVI melanoma 37.4% | SK-MEL-28 melanoma 31.3%

COc1cccc(-c2nn(-c3ccccc3)cc2-c2ccnc(N3CCN(C(=O)Nc4ccc(F)cc4)CC3)c2)c1
inactive: HT29 colon 70% | SNB-75 CNS 66.5% | SNB-19 CNS 64.5% | U251 CNS 67.4% | PC-3 prostate 44.3% | SK-MEL-5 melanoma 42.5% | UACC-62 melanoma 43.8% | LOX IMVI melanoma 59% | SK-MEL-28 melanoma 69.6% | SK-MEL-2 melanoma 51.1%

COc1ccc(/C=N/Nc2ccnc3cc(Cl)ccc23)cc1Cl
active: HT29 colon -55.3% | SNB-75 CNS -88.5% | SNB-19 CNS -79.2% | U251 CNS -90.7% | PC-3 prostate -24.9% | SK-MEL-5 melanoma -93.5% | UACC-62 melanoma -86.4% | LOX IMVI melanoma -35.5% | SK-MEL-28 melanoma -92.4%

O=C1Nc2ccccc2Oc2ccc(S(=O)(=O)CC3CO3)cc21 (configuration not stated)
inactive: HT29 colon 58.8% | SNB-75 CNS 90.6% | SNB-19 CNS 96.9% | U251 CNS 77.6% | PC-3 prostate 62.3% | SK-MEL-5 melanoma 90% | UACC-62 melanoma 67.6% | LOX IMVI melanoma 29.5% | SK-MEL-28 melanoma 64.1%

c1ccc2c(NCCCn3ccnc3)c3oc4ccccc4c3nc2c1
inactive: SNB-75 CNS 17.8% | SNB-19 CNS 11.9% | U251 CNS 17.9%
active: HT29 colon -24% | PC-3 prostate 5.76% | SK-MEL-5 melanoma 9.52% | UACC-62 melanoma -14.9% | LOX IMVI melanoma -61.6% | SK-MEL-28 melanoma 9.69%

Nc1cc(-c2c[nH]c3ccccc23)nc2cc(-c3c[nH]c4ccccc34)nn12
active: HT29 colon 9.63% | LOX IMVI melanoma -25.2%
inactive: SNB-75 CNS 82.5% | SNB-19 CNS 86.2% | U251 CNS 29.7% | PC-3 prostate 60.6% | SK-MEL-5 melanoma 45.6% | UACC-62 melanoma 87.5% | SK-MEL-28 melanoma 59.6%

CCCC(=O)NC(c1ccc(N(CC)CC)cc1)c1cc(C)c2cccnc2c1O (configuration not stated)
inactive: HT29 colon 36.4% | SNB-75 CNS 60.4% | SNB-19 CNS 25.1% | U251 CNS 25.6% | PC-3 prostate 39.3%
active: SK-MEL-5 melanoma -19.8% | UACC-62 melanoma 8.31%

COc1cc(-c2nc3ccc(-c4nnc(SCC(=O)Nc5ccc(C(=O)/C=C/c6ccc(Cl)cc6)cc5)o4)cc3[nH]2)cc(OC)c1OC
active: LOX IMVI melanoma -31.6%
inactive: HT29 colon 102% | SNB-75 CNS 85.3% | SNB-19 CNS 93.4% | U251 CNS 77.6% | PC-3 prostate 95.1% | SK-MEL-5 melanoma 91.4% | UACC-62 melanoma 84% | SK-MEL-28 melanoma 102%

O=C(O)CCCCCN1C(=O)/C(=C/c2ccc(O)c(O)c2)SC1=S
inactive: HT29 colon 116% | SNB-75 CNS 95.1% | SNB-19 CNS 96.1% | U251 CNS 103% | PC-3 prostate 117% | SK-MEL-5 melanoma 98.9% | UACC-62 melanoma 96.8% | LOX IMVI melanoma 108% | SK-MEL-28 melanoma 102% | SK-MEL-2 melanoma 140%

Clc1ccc2oc3c(NCCCN4CCOCC4)c4ccccc4nc3c2c1
inactive: HT29 colon 14% | SNB-75 CNS 24.7% | SNB-19 CNS 35.9% | U251 CNS 23% | PC-3 prostate 40.7% | SK-MEL-5 melanoma 44.2% | UACC-62 melanoma 40% | SK-MEL-28 melanoma 36.9%
active: LOX IMVI melanoma -53.1%

O=c1[nH]c2ccccc2cc1CSc1ccccc1Nc1nccc(-c2ccc(C(F)(F)F)cc2)n1
inactive: HT29 colon 56.1% | SNB-75 CNS 66.4% | SNB-19 CNS 59.6% | U251 CNS 47.5% | PC-3 prostate 56.6% | SK-MEL-5 melanoma 96.2% | UACC-62 melanoma 70.4% | LOX IMVI melanoma 19.8% | SK-MEL-28 melanoma 84.9% | SK-MEL-2 melanoma 89.8%

COc1cccc(N2CCN(c3ncnc4c3[nH]c3ccc(F)cc34)C[C@@H]2C)c1
active: HT29 colon 5.69% | SNB-75 CNS -59% | SNB-19 CNS -12% | U251 CNS -31.5% | PC-3 prostate -42.3% | SK-MEL-5 melanoma -90.9% | UACC-62 melanoma -70.8% | LOX IMVI melanoma 0.646% | SK-MEL-28 melanoma -26.8% | SK-MEL-2 melanoma -94.9%

CS(=O)(=O)c1ccc(-c2nc3ccccn3c2/C=N/Nc2nc(-c3ccc(Cl)cc3)cs2)cc1
inactive: HT29 colon 110% | SNB-75 CNS 120% | SNB-19 CNS 107% | U251 CNS 108% | PC-3 prostate 102% | SK-MEL-5 melanoma 91.7% | UACC-62 melanoma 102% | LOX IMVI melanoma 122% | SK-MEL-28 melanoma 93.1% | SK-MEL-2 melanoma 102%

N#Cc1c(-c2ccc(Cl)cc2)nc(SCc2ccc([N+](=O)[O-])cc2)nc1N1CCNCC1
active: HT29 colon -71.9% | U251 CNS -95.9% | PC-3 prostate -1.75% | LOX IMVI melanoma -61.7% | SK-MEL-28 melanoma 8.08% | SK-MEL-2 melanoma -2.3%
inactive: SNB-75 CNS 28.1% | SNB-19 CNS 51.8% | SK-MEL-5 melanoma 43.6% | UACC-62 melanoma 12.5%

CN1CCN(Cc2ccc(NC(=O)c3cncc(C#Cc4cnc5ccc(N6CCSCC6)nn45)c3)cc2C(F)(F)F)CC1
active: HT29 colon -50.1% | SNB-75 CNS -67.4% | SNB-19 CNS -12.6% | U251 CNS -91.6% | PC-3 prostate 1.39% | SK-MEL-5 melanoma 7.81% | UACC-62 melanoma -30.5% | LOX IMVI melanoma -89.8% | SK-MEL-28 melanoma -48.1% | SK-MEL-2 melanoma -89.1%

O=C1Nc2cc(Cl)ccc2/C1=C\c1ccc(OCc2ccc(Br)cc2F)cc1
active: HT29 colon 0.627% | SNB-75 CNS -72.8% | SNB-19 CNS -41.3% | U251 CNS -68.5% | PC-3 prostate -57.1% | SK-MEL-5 melanoma -12.1% | UACC-62 melanoma -74.3% | LOX IMVI melanoma -92.8% | SK-MEL-28 melanoma -63% | SK-MEL-2 melanoma -42.8%

CN(C)CCCNc1c2ccc(Cl)cc2nc2c1oc1ccc(Cl)cc12
inactive: SNB-75 CNS 45.2% | SNB-19 CNS 38.2% | SK-MEL-5 melanoma 77.1% | UACC-62 melanoma 12.6% | SK-MEL-28 melanoma 72.5% | SK-MEL-2 melanoma 127%
active: HT29 colon -45.6% | U251 CNS -50.9% | PC-3 prostate -24.1% | LOX IMVI melanoma -93.7%

COc1ccccc1/C=C/C=N/NC1=NC2C(S1)N(C)C(=O)N2C (configuration not stated)
inactive: SNB-75 CNS 18.5% | SNB-19 CNS 29.1% | U251 CNS 25.1% | PC-3 prostate 30.2% | SK-MEL-5 melanoma 33.8% | UACC-62 melanoma 46.7% | LOX IMVI melanoma 35.3% | SK-MEL-28 melanoma 56% | SK-MEL-2 melanoma 23.9%
active: HT29 colon 6.54%

COc1ccc(-c2nn3c(-c4ccccc4F)nnc3s2)cc1
inactive: HT29 colon 39.3% | SNB-75 CNS 66.3% | SNB-19 CNS 73.2% | U251 CNS 55.7% | PC-3 prostate 83.1% | SK-MEL-5 melanoma 64.4% | UACC-62 melanoma 51.1% | LOX IMVI melanoma 60.3% | SK-MEL-28 melanoma 59.4% | SK-MEL-2 melanoma 30.5%

Fc1ccc(-c2nc(C(Cl)Cl)nc3cc(-c4ccccc4)nn23)cc1
inactive: PC-3 prostate 31% | SK-MEL-5 melanoma 57% | UACC-62 melanoma 40.6% | LOX IMVI melanoma 32.4% | SK-MEL-2 melanoma 115%
active: HT29 colon -9.69% | SNB-75 CNS -14.7% | SNB-19 CNS 3.82% | U251 CNS -53.6% | SK-MEL-28 melanoma -13.8%

CS(=O)(=O)Nc1ccc(-c2nn(-c3ccc(S(C)(=O)=O)cc3)cc2/C=C/C(=O)c2ccc(NC(=O)CO[N+](=O)[O-])cc2)cc1
inactive: HT29 colon 104% | SNB-75 CNS 108% | SNB-19 CNS 100% | U251 CNS 101% | PC-3 prostate 98.2% | SK-MEL-5 melanoma 100% | UACC-62 melanoma 100% | LOX IMVI melanoma 93.2% | SK-MEL-28 melanoma 104% | SK-MEL-2 melanoma 97.3%

Cc1ccc2ccc3ccc(C)nc3c2n1.Cc1ccc2ccc3ccc(C)nc3c2n1.Oc1c(Cl)cc(Cl)c2ccc(CN3CCCCC3)nc12.[Ru]
active: HT29 colon -61.7% | SNB-75 CNS -71% | SNB-19 CNS -86.4% | U251 CNS -54.5% | PC-3 prostate -82.6% | SK-MEL-5 melanoma -97.9% | UACC-62 melanoma -74% | LOX IMVI melanoma -91.2% | SK-MEL-28 melanoma -89.9% | SK-MEL-2 melanoma -83.1%

CCCCN1C(=O)/C(=c2\sc3n(c2=O)C2C(NN=3)N(CC)C(=O)N2CC)c2cc(Cl)ccc21 (configuration not stated)
inactive: HT29 colon 88.4% | SNB-75 CNS 69.1% | SNB-19 CNS 90.8% | U251 CNS 65.4% | PC-3 prostate 71.2% | SK-MEL-5 melanoma 66% | UACC-62 melanoma 47.5% | LOX IMVI melanoma 75.6% | SK-MEL-28 melanoma 72.1% | SK-MEL-2 melanoma 79.9%
